Only a selection was taken, and hits are over-represented in it overall.
Pf Dd2 growth = blocks in vitro growth of P. falciparum Dd2; P. falciparum Dd2 growth, SYBR Green, 72 h; Potency, µM (highest dose often 28.9 µM), actives largely listed as inhibitors; actives 4.3% (n = 120,000); AID 1347417; active = well fitted inhibition curve with a large enough effect; also: nearly all actives have a fitted effect of over 65% in size
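Readout: SYBR Green fluorescence, 485 nm excitation, 535 nm emission, after ~16 h lysis at 37C. Before that, Dd2-infected red cells (2.5% hematocrit) grew 72 h with compound, 29 uM top final concentration.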
Large screens that a line does not name were inactive.

O=C(N[C@@H]1CCN(C(=O)c2ccc3c(c2)OCO3)C[C@H]1O)c1cnccn1	none
O=C(Cc1cccc(Cl)c1)N1CCCC(c2nn(-c3cccc(Cl)c3)c(=O)[nH]2)C1 (stereo not drawn)	Pf Dd2 growth 10µM
O=C(C[C@@H]1CCNC[C@@H]1Cc1cc(CC2CCCCC2)on1)NCc1ccco1	none
COC[C@]1(O)CCN(C(=O)c2ccc3c(c2)CCC3)CC1(C)C	none
Cc1ccccc1-n1cc(CN(C)Cc2nc(-c3ccc(C(F)(F)F)cc3)no2)cn1	none
O=C1[C@H]2CN(Cc3ccccc3Cl)C[C@H]2C(=O)N1Cc1ccc2c(c1)OCO2	none
Cc1ncc(CO)c(CN2CCCC3(Cc4ccccc4CNC3=O)C2)c1O (stereo not drawn)	none
CC1(C)[C@H](Cc2cc(CCO)on2)C[C@@H]1NC1CCCCC1	none
CCn1cnnc1CC1CCN(S(=O)(=O)c2ccc3c(c2)CCC3)C1 (stereo not drawn)	none
Cc1cccc(C(=O)N2CCC(n3cnnc3C3CC3)CC2)c1	none
O=C(O)CCCNc1cc(N2CCN(C3CCCCC3)CC2)c2noc3c2c1C(=O)c1ccccc1-3	Pf Dd2 growth 11.2µM
O=C(c1n[nH]c2ccccc12)N1CC2CC(C1)[C@H]1CCCC(=O)N1C2 (stereo partly drawn)	none
COc1ccc(C(=O)NCC(=O)N2CCCCCNC(=O)CC2c2ccccc2)cc1 (stereo not drawn)	none
COc1ccccc1CN1CC[C@H](c2nc3ccc(C(F)(F)F)cc3[nH]2)C1	Pf Dd2 growth 8.91µM
COCc1nc(C2CCN(C(=O)N(C)C)C2)no1 (stereo not drawn)	none
Cc1cccc(-n2cc(CN3CCCC(C)(O)C3)c(-c3cccc(F)c3)n2)c1 (stereo not drawn)	Pf Dd2 growth 8.9µM
Cc1ccc(N2Cc3c(ncnc3N3CCN(C)CC3)N(C)CC2=O)cc1	none
O=C(Nc1ccc(Br)cc1)c1cnc(-c2ccc(F)cc2)nc1-c1ccncc1	none
O=C(NCc1nnc2n1C(C(=O)N1CCCC1)CC2)c1cccnc1 (stereo not drawn)	none
COc1ccc(C(=O)N2C[C@@H](Oc3cccnc3)C[C@H]2C(N)=O)cc1F	none
COc1ccc(NC(=O)c2ccc3c(c2)N(C)C2CCCCCN2C3=O)cc1F (stereo not drawn)	none
COCCNC(=O)C(NC(=O)c1ccccc1Cl)C1CCN(C(=O)c2ccccc2)CC1 (stereo not drawn)	none
O=C(NCc1ccncc1)C1CCc2nc(N3CCN(C(=O)C4CCC4)CC3)sc2C1 (stereo not drawn)	none
C[S+](=O)([O-])N1Cc2ccccc2CC2(CCCN(CCc3ccccc3)C2)C1 (stereo not drawn)	none
CN1C(=O)C2(CCN(C(=O)CCn3cnnn3)CC2)c2ccccc21	none
O=C(Cn1nc2n(c1=O)CCCC2)N1CCN(c2ccccc2F)CC1	none
COc1ccc(N2Cc3c(ncnc3N3CCC(N4CCCCC4)CC3)N(C)CC2=O)cc1	none
O=C(Cc1ccsc1)Nc1ccc2c(N3CCCC3)ncnc2c1	Pf Dd2 growth 5µM
O=c1c2oc3ccccc3c2n(Cc2ccccc2)c(=O)n1Cc1ccc2c(c1)OCO2	none
COc1ccc(C2Cn3cnc(C(=O)N4CCC(C(=O)NCc5ccccc5F)CC4)c3CO2)cc1 (stereo not drawn)	none
CC(=O)N1CC2(CCN(CC3CC3)CC2)Cc2ccccc21	none
CCOC(=O)c1ccccc1NC(=O)Nc1cc2c(cc1N1CCCC1)n(C)c(=O)n2C	none
COc1cccc(NC(=O)Cn2nc(N3CCN(c4ccccc4)CC3)ccc2=O)c1	none
CCn1cc(-c2nc3cc(S(=O)(=O)NC(C)C)ccc3n2C(C)C)cn1	none
CC(=O)N1Cc2ccccc2CC2(CCN(CC3CCNC3)CC2)C1 (stereo not drawn)	none
Cc1ccccc1OCC(=O)N1C[C@@H](CN2CCCCC2)[C@@H](CO)C1	none
COc1ccccc1C(=O)Nc1cc2c(cc1N1CCCC1)n(C)c(=O)c(=O)n2C	none
Cc1ccc([S+](=O)([O-])N2CCn3c(nn(-c4ccc(F)cc4)c3=O)C2)cc1	none
COc1ccc(CN2CCN3C(=O)N(Cc4ccc(OC)cc4)C[C@H]3C2)cc1	none
Cc1c(C(=O)Nc2cccc(C(F)(F)F)c2)oc2ccc(S(=O)(=O)N(C)C3CCCCC3)cc12	Pf Dd2 growth 11µM
O=C1c2cnc(-c3cccc(C(F)(F)F)c3)nc2OCCN1CC1CC1	none
CCn1cc([S+](=O)([O-])N2CCN(C(=O)N3CC4CC(C3)[C@H]3CCCC(=O)N3C4)CC2)cn1 (stereo partly drawn)	none
Cc1ccc(-c2cc3c(=O)n(CCNC(=O)c4cccc(Cl)c4)ccn3n2)cc1C	none
CCOC(=O)c1c(NC(=O)CSc2cn(CCNC(=O)c3ccccc3F)c3ccccc23)sc2c1CCCC2	none
OCCC1CN(Cc2cc3c(cc2Cl)OCO3)CCN1Cc1ccccc1F (stereo not drawn)	none
CCOC(=O)c1ccc(NC(=O)c2cnn(-c3ccc(C)cc3C)c2C2CCN(C(=O)OC(C)(C)C)CC2)cc1	Pf Dd2 growth 13µM
Cc1cc(Nc2ccc(F)cc2)nc(-n2nc(C)cc2C)n1	Pf Dd2 growth 11µM
Cn1cc(S(=O)(=O)c2ccccc2)c(=O)c2cc(F)c(N3CCCCCC3)cc21	Pf Dd2 growth 8.91µM
